In the supplement of paper PMC11732987, “Enantioselective OTUD7B fragment discovery through chemoproteomics screening and high-throughput optimisation” (Communications Chemistry, 2025):

What was measured:
Test in all cases: log2 ratio of Biotin-Ahx-Ub-VS probe labelling (fragment/DMSO); higher = less target engagement (more negative = stronger competition), active = hit call of the paper (q ≤ 0.05, log2 ratio ≤ -1)
Conditions in all cases: compound concentration: 200 uM; treatment time: 3 h
[1] = biological target: T1, OTUD6B (UniProt Q8N6M0)
T1 sequence (whole entry): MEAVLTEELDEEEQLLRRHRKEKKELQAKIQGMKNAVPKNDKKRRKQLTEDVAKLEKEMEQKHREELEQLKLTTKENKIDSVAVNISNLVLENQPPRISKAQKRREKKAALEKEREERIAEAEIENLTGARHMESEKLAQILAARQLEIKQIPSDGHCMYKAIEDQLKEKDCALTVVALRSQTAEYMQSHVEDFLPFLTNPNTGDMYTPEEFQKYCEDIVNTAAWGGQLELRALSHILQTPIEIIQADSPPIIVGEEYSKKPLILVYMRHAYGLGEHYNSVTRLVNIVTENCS
How it was run: (§1)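 The table lists average log2 ratios of fragment over vehicle, from an unpaired t-test on global-median-normalised Spectronaut label-free quantities. Proteins with ≥2 unique peptides were used. Samples were HEK293T lysate (495 µg) treated in triplicate with fragment at 200 µM or vehicle for 3 h, then with Biotin-Ahx-Ub-VS (0.5 µM final) for 1 h, with labelled DUBs NeutrAvidin-enriched and run by diaPASEF LC-MS/MS.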

[2] = biological target: T2, OTUD7B (UniProt Q6GQQ9)
T2 sequence (whole entry): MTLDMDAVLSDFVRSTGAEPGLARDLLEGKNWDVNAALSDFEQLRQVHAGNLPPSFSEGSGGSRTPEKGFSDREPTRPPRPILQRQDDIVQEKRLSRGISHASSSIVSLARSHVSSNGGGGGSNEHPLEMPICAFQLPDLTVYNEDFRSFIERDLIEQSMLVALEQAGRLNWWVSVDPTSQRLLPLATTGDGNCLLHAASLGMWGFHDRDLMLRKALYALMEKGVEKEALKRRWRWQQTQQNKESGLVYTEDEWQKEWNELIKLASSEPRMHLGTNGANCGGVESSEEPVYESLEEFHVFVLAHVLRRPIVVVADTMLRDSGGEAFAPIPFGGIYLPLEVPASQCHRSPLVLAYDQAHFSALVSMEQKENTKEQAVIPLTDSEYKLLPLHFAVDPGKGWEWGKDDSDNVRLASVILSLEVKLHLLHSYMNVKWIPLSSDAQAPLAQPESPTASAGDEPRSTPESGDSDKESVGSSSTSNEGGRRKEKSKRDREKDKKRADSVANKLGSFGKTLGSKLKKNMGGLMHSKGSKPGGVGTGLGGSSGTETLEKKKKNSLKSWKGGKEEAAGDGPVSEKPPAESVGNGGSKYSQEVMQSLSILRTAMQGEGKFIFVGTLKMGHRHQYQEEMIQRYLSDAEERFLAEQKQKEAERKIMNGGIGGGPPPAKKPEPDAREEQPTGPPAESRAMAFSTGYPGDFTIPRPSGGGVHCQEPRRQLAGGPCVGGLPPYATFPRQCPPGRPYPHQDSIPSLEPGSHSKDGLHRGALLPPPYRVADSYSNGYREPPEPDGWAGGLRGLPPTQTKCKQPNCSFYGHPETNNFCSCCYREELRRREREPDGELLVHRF
How it was run: as §1

[3] = biological target: PRPF8 (UniProt Q6P2Q9)
How it was run: as §1

[4] = biological target: T3, PSMD7 (UniProt P51665)
T3 sequence (whole entry): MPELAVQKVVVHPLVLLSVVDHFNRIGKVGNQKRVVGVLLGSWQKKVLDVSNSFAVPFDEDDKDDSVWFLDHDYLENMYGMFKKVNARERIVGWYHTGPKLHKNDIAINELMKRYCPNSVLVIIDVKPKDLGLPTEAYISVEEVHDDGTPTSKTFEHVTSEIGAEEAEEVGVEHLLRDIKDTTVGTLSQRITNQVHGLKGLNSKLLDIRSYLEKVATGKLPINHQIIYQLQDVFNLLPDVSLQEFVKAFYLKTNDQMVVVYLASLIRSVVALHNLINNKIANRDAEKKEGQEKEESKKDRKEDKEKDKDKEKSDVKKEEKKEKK
How it was run: as §1

[5] = biological target: UCHL1 (UniProt P09936)
Chain of UCHL1 (P09936 whole entry, looked up): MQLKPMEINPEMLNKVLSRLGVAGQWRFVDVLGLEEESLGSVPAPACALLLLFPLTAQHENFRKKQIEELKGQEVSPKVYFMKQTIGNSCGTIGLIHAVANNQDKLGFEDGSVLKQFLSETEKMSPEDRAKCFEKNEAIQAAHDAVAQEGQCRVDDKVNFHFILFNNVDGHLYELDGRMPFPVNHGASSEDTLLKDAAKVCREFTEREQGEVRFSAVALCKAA
How it was run: as §1

[6] = biological target: T4, UCHL3 (UniProt P15374)
T4 sequence (whole entry): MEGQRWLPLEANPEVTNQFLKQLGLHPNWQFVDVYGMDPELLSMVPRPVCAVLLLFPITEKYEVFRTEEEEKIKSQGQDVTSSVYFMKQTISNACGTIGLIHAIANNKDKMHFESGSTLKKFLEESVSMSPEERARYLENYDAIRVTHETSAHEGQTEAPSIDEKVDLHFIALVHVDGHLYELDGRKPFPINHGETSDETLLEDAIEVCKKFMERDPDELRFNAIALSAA
How it was run: as §1

[7] = biological target: T5, UCHL5 (UniProt Q9Y5K5)
T5 sequence (whole entry): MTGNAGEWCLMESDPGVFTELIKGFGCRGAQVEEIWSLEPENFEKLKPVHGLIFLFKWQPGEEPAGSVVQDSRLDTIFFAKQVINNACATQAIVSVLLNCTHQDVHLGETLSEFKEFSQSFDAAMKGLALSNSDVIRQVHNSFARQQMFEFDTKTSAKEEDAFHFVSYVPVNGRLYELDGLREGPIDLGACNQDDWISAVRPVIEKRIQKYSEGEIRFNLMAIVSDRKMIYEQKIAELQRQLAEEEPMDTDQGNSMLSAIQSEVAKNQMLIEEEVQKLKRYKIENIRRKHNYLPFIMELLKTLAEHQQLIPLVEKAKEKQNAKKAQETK
How it was run: as §1

[8] = biological target: USP10 (UniProt Q14694)
Chain of USP10 (Q14694 whole entry): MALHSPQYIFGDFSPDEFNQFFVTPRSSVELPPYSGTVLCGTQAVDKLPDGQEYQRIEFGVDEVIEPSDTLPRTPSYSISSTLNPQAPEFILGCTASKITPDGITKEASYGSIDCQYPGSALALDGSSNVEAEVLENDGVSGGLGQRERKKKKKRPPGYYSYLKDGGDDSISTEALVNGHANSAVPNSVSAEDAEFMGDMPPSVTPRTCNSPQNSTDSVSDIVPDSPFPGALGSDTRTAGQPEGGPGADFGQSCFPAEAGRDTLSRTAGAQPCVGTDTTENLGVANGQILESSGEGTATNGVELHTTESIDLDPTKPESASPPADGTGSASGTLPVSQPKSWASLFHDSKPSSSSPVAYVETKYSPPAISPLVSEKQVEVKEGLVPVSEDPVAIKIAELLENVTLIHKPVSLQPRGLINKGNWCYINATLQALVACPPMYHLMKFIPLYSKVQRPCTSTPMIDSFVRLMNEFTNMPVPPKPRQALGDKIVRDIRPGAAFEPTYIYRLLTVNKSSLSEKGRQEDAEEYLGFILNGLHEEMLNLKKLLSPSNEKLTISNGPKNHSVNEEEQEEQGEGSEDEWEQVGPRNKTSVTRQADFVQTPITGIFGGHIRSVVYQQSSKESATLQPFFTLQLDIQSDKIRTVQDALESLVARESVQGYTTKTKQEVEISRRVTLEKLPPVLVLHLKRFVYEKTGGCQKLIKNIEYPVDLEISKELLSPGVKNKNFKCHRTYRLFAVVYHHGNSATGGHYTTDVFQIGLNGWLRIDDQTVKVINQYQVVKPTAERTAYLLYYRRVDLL
How it was run: as §1

[9] = biological target: T6, USP15 (UniProt Q9Y4E8)
T6 sequence (whole entry): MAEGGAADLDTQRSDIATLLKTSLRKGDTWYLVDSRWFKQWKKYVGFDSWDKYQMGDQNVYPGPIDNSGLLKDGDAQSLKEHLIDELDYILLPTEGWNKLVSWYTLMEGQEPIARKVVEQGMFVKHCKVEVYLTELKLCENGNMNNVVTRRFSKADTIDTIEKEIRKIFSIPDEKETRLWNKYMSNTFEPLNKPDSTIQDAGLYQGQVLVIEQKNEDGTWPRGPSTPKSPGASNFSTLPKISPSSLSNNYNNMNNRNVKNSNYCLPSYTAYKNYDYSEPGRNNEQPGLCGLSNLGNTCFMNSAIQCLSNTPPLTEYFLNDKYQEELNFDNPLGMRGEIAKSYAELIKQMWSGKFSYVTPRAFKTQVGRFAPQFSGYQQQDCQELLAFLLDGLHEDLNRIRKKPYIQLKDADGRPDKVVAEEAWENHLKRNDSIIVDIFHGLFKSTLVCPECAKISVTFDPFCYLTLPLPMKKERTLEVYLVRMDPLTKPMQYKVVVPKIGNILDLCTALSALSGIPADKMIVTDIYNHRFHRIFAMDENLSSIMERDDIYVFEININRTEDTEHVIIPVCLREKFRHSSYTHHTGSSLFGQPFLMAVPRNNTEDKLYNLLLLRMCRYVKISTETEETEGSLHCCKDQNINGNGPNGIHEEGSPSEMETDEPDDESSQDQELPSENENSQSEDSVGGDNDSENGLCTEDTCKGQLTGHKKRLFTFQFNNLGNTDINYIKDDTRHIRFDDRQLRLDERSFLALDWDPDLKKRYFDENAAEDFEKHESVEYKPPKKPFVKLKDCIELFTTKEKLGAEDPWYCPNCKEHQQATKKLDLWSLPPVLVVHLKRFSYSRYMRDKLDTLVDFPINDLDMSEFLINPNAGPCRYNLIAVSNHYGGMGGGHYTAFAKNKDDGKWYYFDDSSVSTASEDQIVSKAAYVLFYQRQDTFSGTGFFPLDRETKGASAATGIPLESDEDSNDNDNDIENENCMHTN
How it was run: as §1

[10] = biological target: USP16 (UniProt Q9Y5T5)
Chain of USP16 (Q9Y5T5 whole entry, looked up): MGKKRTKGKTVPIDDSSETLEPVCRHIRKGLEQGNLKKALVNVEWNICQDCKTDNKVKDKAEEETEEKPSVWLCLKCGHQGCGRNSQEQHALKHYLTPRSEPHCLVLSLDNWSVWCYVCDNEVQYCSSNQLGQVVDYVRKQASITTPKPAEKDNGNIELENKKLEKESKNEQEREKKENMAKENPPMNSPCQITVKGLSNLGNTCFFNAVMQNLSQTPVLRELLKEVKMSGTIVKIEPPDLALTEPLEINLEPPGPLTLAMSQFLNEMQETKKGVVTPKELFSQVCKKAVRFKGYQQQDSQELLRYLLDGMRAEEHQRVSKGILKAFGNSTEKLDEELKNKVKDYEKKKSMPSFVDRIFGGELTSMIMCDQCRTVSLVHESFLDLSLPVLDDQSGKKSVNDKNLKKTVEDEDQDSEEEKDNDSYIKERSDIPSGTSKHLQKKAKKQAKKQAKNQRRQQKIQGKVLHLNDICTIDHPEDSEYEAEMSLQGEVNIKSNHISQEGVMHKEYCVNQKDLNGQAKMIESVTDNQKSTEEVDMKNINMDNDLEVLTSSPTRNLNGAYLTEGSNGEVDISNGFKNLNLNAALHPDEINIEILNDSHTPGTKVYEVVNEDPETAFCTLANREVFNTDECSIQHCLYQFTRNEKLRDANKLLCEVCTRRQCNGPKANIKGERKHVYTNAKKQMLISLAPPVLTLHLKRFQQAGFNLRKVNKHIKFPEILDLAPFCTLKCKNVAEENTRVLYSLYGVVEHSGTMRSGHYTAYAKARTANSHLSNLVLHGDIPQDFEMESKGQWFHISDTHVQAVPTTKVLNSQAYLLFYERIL
How it was run: as §1

Measured: log2 ratio of Biotin-Ahx-Ub-VS probe labelling

O=C(CCl)NCCc1ccc(F)cc1
active: [5] -1.09
inactive: [1] 0.0481 | [2] -0.435 | [3] -0.0623 | [4] 0.0236 | [6] 0.132 | [7] -0.0307 | [8] -0.0913 | [9] -0.0724 | [10] 0.107
